Assay outcomes from PubChem BioAssay.
Hits are enriched below; roughly 19% of the tested compounds scored in any of these assays.
TDP1 cell CPT: growth inhibition of DT40 Tdp1-/-;hTDP1 cells with camptothecin (screen for TDP1 inhibitors) | chicken DT40 Tdp1-/-;hTDP1 cells + 20 nM CPT, ATP luminescence, 48 h | Potency, µM (highest dose often 46.2 µM), hits mostly inhibitors | 12% of 420,000 active; further: nearly all actives have a fitted effect of over 55% in size
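Chicken DT40 Tdp1-/- cells complemented with human TDP1, 400 cells/well, exposed to compounds plus 20 nM camptothecin for at least 48 h at 37 C; viability read as ATP content by CellTiter-Glo luminescence.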
IL-1B inflam inh: blocks inflammasome-driven IL-1 beta release | THP-1 LPS/ATP IL-1B secretion, AlphaLISA, 16 h; hits give low values | activity change, % at 57.5 µM | 4.7% of 360,000 active | AID 743279; in the data active means activity change below about -50%; inconclusive means mostly about -30% to -49%
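Secreted IL-1B measured by AlphaLISA bead assay after 16 h compound exposure of THP-1 cells; compounds (final up to 57.5 uM) added 1 h before LPS (250 ng/mL) and ATP (1.25 mM) stimulation; lower signal means less secretion.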
Giardia kill: Giardia lamblia killing | 0.15% of 340,000 active | activity change, % at 7.66 µM, hits read low | Giardia lamblia trophozoite viability; in the data active means activity change below about -80%; inconclusive means between about -30% and that limit;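 further: parasites exposed to compound for two days anaerobically before the ATP read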
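Giardia trophozoites, 100 cells per well, were exposed to compounds for 48 hrs at 37 deg C under anaerobic conditions; viability was then read as ATP content by bioluminescence after 15-30 min at room temperature.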
TDP1 block: inhibitors of human tyrosyl-DNA phosphodiesterase TDP1 | Q9NUW8 | AID 485290 | 0.28% of 350,000 active | recombinant TDP1, AlphaScreen DNA substrate cleavage | Potency, µM (titrated, usually from 130 µM), usual class: inhibitors; further: nearly all actives have a fitted effect of over 40% in size
Target sequence (Q9NUW8 whole entry, looked up): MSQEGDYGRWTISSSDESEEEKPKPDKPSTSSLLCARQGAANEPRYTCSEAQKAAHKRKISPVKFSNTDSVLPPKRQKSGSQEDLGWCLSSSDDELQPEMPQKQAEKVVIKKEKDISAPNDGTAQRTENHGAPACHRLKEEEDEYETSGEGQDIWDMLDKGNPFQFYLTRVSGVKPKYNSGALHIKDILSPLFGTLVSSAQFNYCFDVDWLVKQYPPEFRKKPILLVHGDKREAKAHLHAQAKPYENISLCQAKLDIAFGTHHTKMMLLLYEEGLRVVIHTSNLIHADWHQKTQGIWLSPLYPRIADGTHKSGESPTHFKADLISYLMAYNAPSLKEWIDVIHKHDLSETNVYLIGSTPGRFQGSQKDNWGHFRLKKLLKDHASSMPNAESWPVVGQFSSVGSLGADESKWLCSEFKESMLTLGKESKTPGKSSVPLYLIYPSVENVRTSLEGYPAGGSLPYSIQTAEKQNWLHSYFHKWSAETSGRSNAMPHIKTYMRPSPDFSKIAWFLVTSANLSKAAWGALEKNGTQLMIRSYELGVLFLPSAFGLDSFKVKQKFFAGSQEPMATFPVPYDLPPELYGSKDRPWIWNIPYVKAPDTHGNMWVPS
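Enzyme-compound mixtures sat 15 min at room temperature, followed by a 5 min reaction with 15 nM final substrate and 10 min with AlphaScreen beads. Recombinant human Tdp1 was used at 1 nM final.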
DT40 TDP1 no CPT: qHTS for Inhibitors of human tyrosyl-DNA phosphodiesterase 1 (TDP1): qHTS in cells in absence of CPT. Potency, µM (doses to about 46.2 µM), usual class: inhibitors. DT40 Tdp1-/- hTDP1 cells, no CPT, ATP luminescence, 48 h. 15% of 420,000 active; further: nearly all actives have a fitted effect of over 55% in size
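Growth kinetics read by CellTiter-Glo luminescence after ≥48 hr at 37 °C. Cells: DT40 Tdp1-/- stably carrying human TDP1, 400 per well, compound exposure in the absence of CPT (DMSO vehicle).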
ELG1 DNA repair: ELG1-dependent DNA repair inhibition. HEK293T ELG1-luciferase reporter, luminescence, 16 h; DNA damage induced by 5-fluorouridine. Potency, µM (top dose mostly 46.1 µM), most hits filed as inhibitors. AID 504467. 2.3% of 330,000 active; further: nearly all actives have a fitted effect of over 55% in size
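DMSO vehicle served as the neutral condition. Each well held 2,000 cells given 5-fluorouridine plus compound; after 16 hr at 37 °C/5% CO2, ONE-Glo was added and luciferase measured 30 min later.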
Numbers stand for hits; 0 = inactive; ? = inconclusive; - = no result shown; [ ] = another dose, or the depositor's remark. Unless noted, the call rests on the fitted dose curve; in most records, active means well fitted curve in the direction sought with a large enough effect; inconclusive means small, poorly fitted or top-dose-only effect, or another doubt; inactive means no such curve, though single readings can be large; an effect the other way counts as inactive or inconclusive.

SMILES	TDP1 cell CPT	IL-1B inflam inh	Giardia kill	TDP1 block	DT40 TDP1 no CPT	ELG1 DNA repair
O=C(Nc1ccc(Br)cn1)c1ccc2nccnc2c1	13µM	0	0	-	18µM	-
Cc1ccc(NC(=O)c2ncn(CCCNCCCc3ccccc3)n2)cc1C	?	0	0	-	21µM	-
CCOc1ccccc1NC(=O)N1CCCC(c2nc3c(nnn3Cc3ccc(C)cc3)c(=O)[nH]2)C1 (stereo not given)	29µM	0	0	0	?	?
CCOc1ccc(CCNC(=O)Cn2c(-c3cccs3)cc3ccccc32)cc1	?	-	-	0	?	-
CCC(C)Nc1nc(C)nc2c1oc1ccccc12 (stereo not given)	18µM	0	?	0	16µM	?
Cc1cc2c(cc1C)CSC(c1ccc3ccccc3c1O)SC2	0	0	0	0	?	0
Cc1cc(NC(=O)CCC(=O)N(CC(=O)NCC2CCCO2)c2ccc(C)c(C)c2)no1 (stereo not given)	0	0	0	0	0	0
CCCCN1C(=S)NC[C@@H]1Cc1ccccc1	?	0	0	0	?	0
O=C1CN(C(=O)c2c(F)cccc2F)C(c2ccccc2)c2cc(Br)ccc2N1 (stereo not given)	?	0	0	-	?	0
Cc1cccc(NC(=O)NCCCCc2ccccc2)c1	0	0	0	0	0	?
COc1ccccc1-c1cncnc1Nc1ccc(F)cc1	0	-	-	?	0	-
COc1ccc(C(C)=O)cc1Cn1c(C)c(C(=O)NCc2cccc(C)c2)sc1=O	?	-79	-	-	?	-
O=C(NNC(=O)c1ccc(Br)cc1)c1ccncc1	0	0	0	-	0	?
O=C(Nc1ccc(OC(F)(F)F)cc1)c1ccc(S(=O)(=O)N2CCOCC2)o1	?	-51	0	0	16µM	0
CN(CC(=O)Nc1ccc(F)cc1)C(=O)c1ccc(-c2ccc(F)cc2)o1	?	0	-	-	21µM	-
COc1ccccc1-c1nc(S(=O)(=O)c2ccccc2)c(N2CCCCC2)o1	?	0	0	-	?	0
CCOC(=O)C1CCC/C1=N\NC(=O)CN(c1cc(OC)ccc1OC)S(=O)(=O)c1ccccc1 (stereo not given)	0	?	0	0	?	0
CC(C)CN(C(=O)c1cccc(S(=O)(=O)N2CCN(Cc3ccccc3)CC2)c1)C1CCS(=O)(=O)C1 (stereo not given)	?	0	0	0[0.505 µM]	?	0
COc1cccc(CNC(=O)C(C)n2ccc3cc(S(=O)(=O)N4CCCC4)ccc32)c1 (stereo not given)	?	0	0	0	0	0
O=C(CCC1N=C2c3ccccc3N=C(SCc3cccc(F)c3)N2C1=O)NCc1ccc(F)cc1 (stereo not given)	?	-	-	0	18.4µM	-
CCc1ccc(-c2cn3c(n2)SCC3)cc1	0	0	?	0	0	?
CCC1(C2CCN(C(=O)c3coc4c3C(=O)CCC4)CC2)NC(=O)N(CCc2scnc2C)C1=O (stereo not given)	0	-	-	-	0	-
CCN(CC)c1ccc(NC(=O)C2CCCN(S(=O)(=O)c3cccnc3)C2)c(C)c1 (stereo not given)	15µM	0	0	0	10µM	?
CCCCN1C(=N)N([C@@H](C)CN2CCC[C@H]2CN2C(N)=NC[C@H]2CC(C)C)C[C@H]1[C@H](C)CC	23µM	0	?	0	16µM	0
COc1cc(O)c(C(C)=O)c2c1C=CC(C)(C)O2	0	0	0	-	?	-
SMILES	TDP1 cell CPT	IL-1B inflam inh	Giardia kill	TDP1 block	DT40 TDP1 no CPT	ELG1 DNA repair
Cc1cccc(Cn2nc(C)n3c(cc4cc(C)ccc43)c2=O)c1	0	-	-	0	0	-
CC(C)c1ccc(OCC(=O)Nc2c(C(=O)c3ccc(F)cc3)oc3ccccc23)cc1	0	-	-	0	0	-
Cc1ccc(CNC(=O)[C@H]2C[C@@H]2[C@H](NP(=O)(c2ccccc2)c2ccccc2)c2ccccc2)o1	?	0	0	0	21µM	0
CC1CC(C)CN(C(=O)c2ccc(CSc3nc4ccncc4[nH]3)cc2)C1 (stereo not given)	?	0	0	0	12µM	0
O=C(COC(=O)c1ccc2ccccc2c1O)Nc1ccccc1	0	0	0	0	0	0
Cc1[nH]n(-c2ccccc2)c(=S)c1C=NCCCN=Cc1c(C)[nH]n(-c2ccccc2)c1=S	?	-96.9	0	0	0	?
O=C(OCC(=O)N1CCN(C(=O)c2ccco2)CC1)c1cn(-c2ccccc2)nc1-c1ccccc1	?	-61.7	0	0	?	?
CCOC(=O)c1cc(C(=O)c2cccs2)n2ccc(C(C)=O)cc12	?	0	0	0	23µM	?
